Rows were chosen to be rich in hits. Some 3.6% of all compounds tested hit in one or more screens of this group.
GDH-TPI counter-1 – inhibits GDH-TPI coupling enzymes, artifact for Mtb FBA screen. AID 588335. 360,000 compounds, 1.2% hits. inhibition, % at 4.8 µM. GDH-TPI coupled enzyme counterscreen, NADH absorbance; in the data active = inhibition above about 30%;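 also: 0% = DMSO wells and 100% = wells lacking the enzyme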
Mtb betalactam – beta-lactam sensitization of Mtb H37Rv. M. tuberculosis H37Rv growth with meropenem, percent inhibition. inhibition, % at 25 µM. 330,000 compounds, 0.27% hits; call rule not given here;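 also: growth measured after seven days incubation then overnight dye step; 0% = bacteria only wells and 100% = bacteria with antibiotic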
Mtb hypoxia rep – inhibitors of hypoxia-regulated fluorescent reporter in Mycobacterium tuberculosis; M. tuberculosis hypoxia-regulated fluorescent reporter, fluorescence; fluorescence inhibition, % (no concentration beside the values); 300,000 compounds, 0.1% hits; AID 1159583; in the data active = fluorescence inhibition mostly above about 23%, no sharp cut-off; inactive = mostly below about 17%
Mtb FBA inh – inhibits M. tuberculosis FBA enzyme | purified M. tuberculosis FBA, fluorescence read-out | inhibition, % at 1 µM | 360,000 compounds, 2.3% hits | AID 588726;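 also: 0% = vehicle and 100% = reference inhibitor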
Target sequence (P9WQA3 whole entry, looked up): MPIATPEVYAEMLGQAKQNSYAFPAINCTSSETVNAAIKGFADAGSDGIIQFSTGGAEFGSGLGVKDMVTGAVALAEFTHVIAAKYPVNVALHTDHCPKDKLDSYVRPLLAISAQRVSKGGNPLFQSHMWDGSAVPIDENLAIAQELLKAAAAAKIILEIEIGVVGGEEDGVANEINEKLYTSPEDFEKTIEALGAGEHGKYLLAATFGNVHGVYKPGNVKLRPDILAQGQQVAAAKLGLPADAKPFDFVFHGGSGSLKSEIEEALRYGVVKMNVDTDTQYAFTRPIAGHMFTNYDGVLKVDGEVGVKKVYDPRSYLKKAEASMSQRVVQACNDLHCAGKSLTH
DUSP3 inh – DUSP3 (human) phosphatase inhibition; inhibition, % at 13.3 µM; 290,000 compounds, 0.52% hits; P51452; AID 1654; recombinant VHR phosphatase, pNPP absorbance; in the data active = inhibition above about 50%
Target sequence (P51452 whole entry, looked up): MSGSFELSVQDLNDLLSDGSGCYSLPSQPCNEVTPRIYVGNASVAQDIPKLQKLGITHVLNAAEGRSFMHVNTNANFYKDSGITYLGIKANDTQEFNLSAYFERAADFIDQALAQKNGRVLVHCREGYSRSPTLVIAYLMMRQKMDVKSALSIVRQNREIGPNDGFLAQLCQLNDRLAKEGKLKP
Mtb FBA confirm – confirmation of M. tuberculosis fructose-bisphosphate aldolase inhibitors; shares compounds with Mtb FBA inh; purified M. tuberculosis FBA, fluorescence read-out; inhibition, % at 1 µM; 5,600 compounds, 78% hits;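 also: 0% = vehicle wells and 100% = reference inhibitor wells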
GDH-TPI counter-2 – inhibits GDH-TPI coupling enzymes, flagging Mtb FBA hits; AID 652141; GDH-TPI coupled enzyme counterscreen, fluorescence; inhibition, % at 1 µM; 5,600 compounds, 81% hits; shares compounds with Mtb FBA inh; in the data active = inhibition above about 10%
GDH-TPI dose – counter-screen for M. tuberculosis FBA inhibitors: GDH-TPI dose response | shares compounds with Mtb FBA inh | GDH-TPI coupled enzyme assay, fluorescence, artifact counterscreen | IC50, µM | 170 compounds, 79% hits | AID 652145; call rule not given here
An asterisk follows results filed as active; · = not tested or not shown; + = active, no number. Rule as the data show it, unless noted: active = inhibition above about 27%; inactive = the rest.

SMILES | GDH-TPI counter-1 | Mtb betalactam | Mtb hypoxia rep | Mtb FBA inh | DUSP3 inh | Mtb FBA confirm | GDH-TPI counter-2 | others
CCOC(=O)c1[nH]c2ccc(OC)cc2c1NC(=O)c1ccc(OC)c(OC)c1 | 3 | -4 | -5 | 0 | 4 | · | ·
CCOC(=O)NN1C(=O)c2ccccc2NC1c1ccc(OC)c(OC)c1 (stereo not given) | -9 | -1 | 2 | 43* | 25 | 5 | -4
O=C(NN=C1CCCC1)c1cc(Cl)cc(Cl)c1O | 9 | 8 | -2 | 41* | -8 | 70* | 61*
NC(=NOS(=O)(=O)c1cccc([N+](=O)[O-])c1)c1ccncc1 | · | · | 11 | · | · | · | ·
Cn1c(N)nc2nc(CCc3ccccc3)c(=O)[nH]c2c1=O | 4 | 8 | -2 | 60* | 34 | 8 | 2
CN(C(=O)C1CCOC1)c1nnc(-c2ccncc2)s1 (stereo not given) | 16 | 1 | 8 | 16 | 13 | · | ·
COc1ccc(-c2cc(C(=O)NN=Cc3cccnc3)c3ccccc3n2)c(OC)c1 | · | · | 9 | · | · | · | ·
CC[C@@]1(O)C(=O)OCc2c1cc1n(c2=O)Cc2cc3c(NC(=O)CN)cccc3nc2-1 | 25 | 6 | 3 | 66* | -3 | 48* | 36*
CN(C(=O)c1ccncc1)c1nnc(-c2ccncc2)s1 | 1 | 16 | · | 43* | 4 | 92* | 81*
COc1cccc(C2=CC(=O)CC(C)(C)C2)c1 | -3 | 0 | 5 | 4 | · | · | ·
COc1c(N)c2ccccc2[nH]c1=O | 4 | -16 | · | 6 | 16 | · | ·
CCOc1ccc(-n2nc(C(=O)NC3CCCCC3)c3ccccc3c2=O)cc1 | 6 | 8 | 5 | 1 | 47 | · | ·
O=C(CCN1C(=O)NC2(CCCC2)C1=O)Nc1ccc(Sc2ccc(Br)cc2)cc1 | 0 | · | · | -3 | · | · | ·
CCOC(=O)c1nnc(-c2ccccc2)[nH]c1=O | 9 | 3 | 0 | 0 | 10 | · | ·
CC(=O)N(C(C)=O)c1ncnc2c1c(-c1ccc(Cl)cc1)nn2C(C)(C)C | -2 | 1 | 3 | 50* | 5 | -1 | 1
COC(=O)Oc1ccc(C=NNC(=O)CSCc2ccccc2Br)cc1OC | · | · | 2 | · | · | · | ·
CC(=NNC(=O)CCc1c(C)n[nH]c1C)c1ccc([N+](=O)[O-])cc1 | · | · | 5 | · | · | · | ·
CC(C)=CCOc1ccc2c(C)c(CC(=O)N3C[C@H]4C[C@@H](C3)c3cccc(=O)n3C4)c(=O)oc2c1C | 19 | -5 | · | 107* | 29 | 183* | 129*
O=C1c2cccc3cccc(c23)C(=O)N1Cc1cccnc1 | 22 | -8 | 11 | 41* | 13 | 3 | 0
CCN1C(=O)[C@H]2[C@@H](c3ccc(-c4ccc(OC)cc4)cc3)N[C@@](C)(C(=O)OC)[C@H]2C1=O | 13 | -6 | 1 | 100* | · | 135* | 94*
OC1CCC(Nc2ccn3nc(-c4cccc(OCc5ccccc5)c4)cc3n2)CC1 (stereo not given) | 8 | · | · | 29* | · | 54* | 39*
CN1CCN(C(=O)C2Cc3c(-c4ccc5c(c4)OCO5)ccnc3O2)CC1 (stereo not given) | 7 | · | · | 40* | · | 18 | 6 | GDH-TPI dose=3.1*
COc1ccc(C2(C)NC(=O)N(CC(=O)Nc3ccc(-c4nc5ccc(C)cc5s4)cc3)C2=O)cc1 (stereo not given) | 8 | -8 | 0 | 16 | -6 | · | ·
Nc1ccn(Cc2ccccc2)n1 | 4 | 0 | 0 | 7 | 5 | · | ·
COc1ccc(S(=O)(=O)N2CCN(Cc3ccc(OC)c(OC)c3)CC2)cc1 | 7 | 4 | 4 | 29* | 51* | 40* | 42*
SMILES | GDH-TPI counter-1 | Mtb betalactam | Mtb hypoxia rep | Mtb FBA inh | DUSP3 inh | Mtb FBA confirm | GDH-TPI counter-2 | others
C#CCOCCOCCOCCNc1nc(N2CCN(C(=O)C(C(C)O)n3cc(C(N)CCCCN)nn3)CC2)nc(N2CCN(C(=O)C(C(C)O)n3cc(C(N)CCCCN)nn3)CC2)n1 (stereo not given) | · | · | 3 | · | · | · | ·
COc1ccc(NC(=O)NNC(=O)c2ccc3ccccc3c2O)cc1OC | 9 | 3 | 2 | 36* | -25 | · | +
CCSc1nnc(NC(=O)c2c(-c3ccccc3Cl)noc2C)s1 | 0 | 73 | · | 2 | -13 | · | ·
NC(=S)NN=C1CC(n2nnnc2-c2ccccc2)C2COC1O2 (stereo not given) | · | · | -2 | · | · | · | ·
O=C(Nc1ccc(Cl)cc1)Nc1ccccc1C(=O)O | 2 | 0 | 10 | 54* | 57* | -1 | -3
C(=C\c1nccc2c1[nH]c1ccccc12)/c1ccccc1 | 7 | 100 | · | 91* | 9 | 11 | 0 | GDH-TPI dose=1.1*
O=C(ON=Cc1ccc(N2CCCCC2)c([N+](=O)[O-])c1)c1ccc(Cl)cc1Cl | · | · | 9 | · | · | · | ·
Cc1nn(-c2ccccc2)c(Cl)c1C=NNc1nc2ccccc2n1C | · | · | 4 | · | · | · | ·
Cn1c2ccsc2c2ncn(Cc3ccc(F)cc3)c(=O)c21 | 7 | -2 | -2 | 3 | · | · | ·
CCCCOC(=O)Nc1nc2ccc([N+](=O)[O-])cc2s1 | -8 | 8 | 10 | -1 | 5 | · | ·
O=C(Nc1cccc(Cl)c1)Nc1ccccc1C(=O)O | 20 | -9 | · | 79* | -13 | + | 195*
COc1ccc(-c2oc3ccc(N4CCOCC4)cc3c2C#Cc2ccc(N)cc2)cc1 | 10 | 95 | 1 | 44* | · | 49* | 48*
Cc1ccc(S(=O)(=O)c2c(C)nn(C(C)(C)C)c2OC(=O)c2ccc(Br)o2)cc1 | 5 | -2 | · | -1 | 17 | · | ·
CC(=O)Oc1ccc(-c2cc3c(OC(C)=O)cc(OC(C)=O)cc3oc2=O)cc1 | 8 | -5 | · | 92* | · | 171* | 195*
COc1cc2cc(CN(CCCO)S(=O)(=O)c3ccccc3Cl)c(=O)[nH]c2cc1OC | -3 | 0 | 5 | 19 | 20 | · | ·
COc1ccc(CC(=O)NN=C(C)c2cccnc2)cc1 | · | · | 6 | · | · | · | ·
Cn1ccc2c(-c3ccc4c(c3)OCCO4)cc3c(c21)C1CCC3O1 (stereo not given) | · | · | · | 109* | · | 1 | -4
COc1cc(C=NNc2nnc3c(n2)[nH]c2ccccc23)ccc1O | · | · | 8 | · | · | · | ·
CCN1CC2C3C(=O)N(Cc4ccccc4)C(=O)C3[C@](Cc3ccccc3)(C1=O)N2C(=O)c1ccc(C(C)(C)C)cc1 (stereo not given in full) | · | · | 6 | · | · | · | ·
O=C(Nc1ccc(Cl)cc1Cl)Nn1cnnc1 | 0 | 1 | 1 | -2 | 2 | · | ·

Screening data: PubChem BioAssay, several laboratories
